Data from the supplement of paper PMC10849652.
Of roughly 7,900 targets only a part is listed; those with a hit were picked by preference. About 0.6% of all pairs of compound and target were hits.

Tests used:
Assay in all cases: log2 fold change, soluble protein after heating vs DMSO (PISA); higher = thermal stabilisation; K562 cells, 10 uM, 30 min; active = over 0.2 and 3.5 SD of the protein, either way, in both replicates (recomputed)
erlotinib = compound: C#Cc1cccc(Nc2ncnc3cc(OCCOC)c(OCCOC)cc23)c1 [erlotinib]
Summary of the method: (§1)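 K562 cells at 2×10^6 cells/mL were treated with 10 μM compound for 30 min. Aliquots were heated for 3 min across 48°C-58°C, pooled, and extracted in PBS with 0.5% NP-40 at 4°C; soluble protein was the supernatant after 21,000xg for 90 min. Soluble protein was quantified by TMTpro 16plex LC-MS/MS with channel sums equalised, and reported as log2 fold change in thermal stability against DMSO controls, with values from duplicates.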

[1] = compound: C/C(=N\NC(=O)C1=CC(=CC=C1)S(=O)(=O)N2CCOCC2)/C3=C(C=CC(=C3)Cl)O
Summary of the method: as §1

[2] = compound: C1=CC(=C(C=C1Cl)C2=NC3=NC=CN=C3C(=N2)NC4=CC=NC=C4)F
Summary of the method: as §1

[3] = compound: C1=CC(=CC=C1C2=NC3=C(N2)C=C(C=C3)C(=O)N)OC4=CC=C(C=C4)Cl
Summary of the method: as §1

[4] = compound: C1=CC2=C(C=CC(=C2)/C=C\3/C(=O)NC(=NCC4=CC=CS4)S3)N=C1
Summary of the method: as §1

[5] = compound: C1=CC2=NC=CN=C2C=C1/C=C/3\C(=O)NC(=O)S3
Summary of the method: as §1

[6] = compound: C1=CC=C(C=C1)C2=NC(=C(N2)C3=CC=NC=C3)C4=CC(=C(C=C4)Cl)O
Summary of the method: as §1

[7] = compound: C1=CC=C2C(=C1)C3=NNC4=CC=CC(=C43)C2=O
Summary of the method: as §1

[8] = compound: C1CCN(C1)C(=O)NC2=CC=CC(=C2)NC3=NC=C(C(=N3)NCCC4=CN=CN4)Br
Summary of the method: as §1

[9] = compound: C1CN(CCC1(CC2=CC=C(C=C2)Cl)N)C3=NC=NC4=C3C=CN4
Summary of the method: as §1

IRAK-1-4 Inhibitor I = compound: C1COCCN1CCN2C3=CC=CC=C3N=C2NC(=O)C4=CC(=CC=C4)[N+](=O)[O-] [IRAK-1-4 Inhibitor I]
Summary of the method: as §1

ibrutinib = compound: C=CC(=O)N1CCC[C@@H](n2nc(-c3ccc(Oc4ccccc4)cc3)c3c(N)ncnc32)C1 [ibrutinib]
Summary of the method: as §1

[10] = compound: CC(=O)c1cnc2ccc(-c3cc(Cl)c(O)c(Cl)c3)nc2c1N[C@H]1CC[C@H](CN(C)C)CC1
Summary of the method: as §1

ralimetinib = compound: CC(C)(C)Cn1c(N)nc2ccc(-c3[nH]c(C(C)(C)C)nc3-c3ccc(F)cc3)nc21 [ralimetinib]
Summary of the method: as §1

[11] = compound: CC(C)(O)CC(=O)NCCn1ccc2ncnc(Nc3ccc(Oc4cccc(C(F)(F)F)c4)c(Cl)c3)c21
Summary of the method: as §1

[12] = compound: CC(C)C1=C2N=C(C=C(N2N=C1)NCC3=CC=CC=C3)NCCCCCCN
Summary of the method: as §1

[13] = compound: CC(C)C[C@@H](C=O)NC(=O)[C@H](CC(C)C)NC(=O)[C@H](CC(C)C)NC(=O)OCc1ccccc1
Summary of the method: as §1

pinometostat = compound: CC(C)N(C[C@H]1O[C@@H](n2cnc3c(N)ncnc32)[C@H](O)[C@@H]1O)[C@H]1C[C@@H](CCc2nc3cc(C(C)(C)C)ccc3[nH]2)C1 [pinometostat]
Summary of the method: as §1

[14] = compound: CC1=C(C(CC(=O)N1)C2=CC=C(C=C2)C(F)(F)F)C(=O)NC3=C(C=C4C(=C3)C=NN4)F
Summary of the method: as §1

[15] = compound: CC1=C(C2=C(C=C1)C(=O)C3=CC=CC=C3N2CCCN)C
Summary of the method: as §1

Measured: log2 fold change

KEAP1 (UniProt Q14145)
inactive: erlotinib -0.015 | [1] -0.031 | [2] 0.025 | [3] -0.021 | [4] 0.025 | [5] 0.159 | [6] -0.098 | [7] 0.023 | [8] -0.045 | [9] -0.034 | IRAK-1-4 Inhibitor I 0.008 | ibrutinib -0.085 | [10] 0.022 | ralimetinib 0.074 | [11] -0.07 | [13] 0.023 | pinometostat 0.109 | [14] -0.017 | [15] 0.028
active: [12] -0.233

ILK (UniProt Q13418)
Chain of UniProt Q13418 (Q13418 whole entry, looked up): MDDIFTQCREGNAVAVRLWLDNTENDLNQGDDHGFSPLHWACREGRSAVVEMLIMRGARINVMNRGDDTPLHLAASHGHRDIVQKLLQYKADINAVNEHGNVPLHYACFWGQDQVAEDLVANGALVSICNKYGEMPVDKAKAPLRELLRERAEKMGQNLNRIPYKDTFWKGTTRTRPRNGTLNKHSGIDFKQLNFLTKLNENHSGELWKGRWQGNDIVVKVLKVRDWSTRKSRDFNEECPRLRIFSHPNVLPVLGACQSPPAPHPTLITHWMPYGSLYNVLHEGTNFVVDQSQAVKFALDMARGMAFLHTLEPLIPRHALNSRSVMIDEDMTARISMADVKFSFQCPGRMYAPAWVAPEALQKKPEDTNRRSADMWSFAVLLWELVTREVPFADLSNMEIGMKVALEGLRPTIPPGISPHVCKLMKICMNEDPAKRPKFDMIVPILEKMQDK
inactive: erlotinib 0 | [1] -0.119 | [2] -0.086 | [3] 0.016 | [4] 0.091 | [5] 0.002 | [6] -0.056 | [7] -0.056 | [8] 0.068 | [9] 0.008 | IRAK-1-4 Inhibitor I 0.029 | ibrutinib 0.004 | [10] -0.029 | ralimetinib 0.027 | [11] -0.081 | [12] -0.094 | [13] 0.128 | pinometostat 0.083 | [14] -0.005 | [15] 0.01

KIF1B isoform 4 (UniProt O60333)
Chain of UniProt O60333 (O60333 whole entry, looked up): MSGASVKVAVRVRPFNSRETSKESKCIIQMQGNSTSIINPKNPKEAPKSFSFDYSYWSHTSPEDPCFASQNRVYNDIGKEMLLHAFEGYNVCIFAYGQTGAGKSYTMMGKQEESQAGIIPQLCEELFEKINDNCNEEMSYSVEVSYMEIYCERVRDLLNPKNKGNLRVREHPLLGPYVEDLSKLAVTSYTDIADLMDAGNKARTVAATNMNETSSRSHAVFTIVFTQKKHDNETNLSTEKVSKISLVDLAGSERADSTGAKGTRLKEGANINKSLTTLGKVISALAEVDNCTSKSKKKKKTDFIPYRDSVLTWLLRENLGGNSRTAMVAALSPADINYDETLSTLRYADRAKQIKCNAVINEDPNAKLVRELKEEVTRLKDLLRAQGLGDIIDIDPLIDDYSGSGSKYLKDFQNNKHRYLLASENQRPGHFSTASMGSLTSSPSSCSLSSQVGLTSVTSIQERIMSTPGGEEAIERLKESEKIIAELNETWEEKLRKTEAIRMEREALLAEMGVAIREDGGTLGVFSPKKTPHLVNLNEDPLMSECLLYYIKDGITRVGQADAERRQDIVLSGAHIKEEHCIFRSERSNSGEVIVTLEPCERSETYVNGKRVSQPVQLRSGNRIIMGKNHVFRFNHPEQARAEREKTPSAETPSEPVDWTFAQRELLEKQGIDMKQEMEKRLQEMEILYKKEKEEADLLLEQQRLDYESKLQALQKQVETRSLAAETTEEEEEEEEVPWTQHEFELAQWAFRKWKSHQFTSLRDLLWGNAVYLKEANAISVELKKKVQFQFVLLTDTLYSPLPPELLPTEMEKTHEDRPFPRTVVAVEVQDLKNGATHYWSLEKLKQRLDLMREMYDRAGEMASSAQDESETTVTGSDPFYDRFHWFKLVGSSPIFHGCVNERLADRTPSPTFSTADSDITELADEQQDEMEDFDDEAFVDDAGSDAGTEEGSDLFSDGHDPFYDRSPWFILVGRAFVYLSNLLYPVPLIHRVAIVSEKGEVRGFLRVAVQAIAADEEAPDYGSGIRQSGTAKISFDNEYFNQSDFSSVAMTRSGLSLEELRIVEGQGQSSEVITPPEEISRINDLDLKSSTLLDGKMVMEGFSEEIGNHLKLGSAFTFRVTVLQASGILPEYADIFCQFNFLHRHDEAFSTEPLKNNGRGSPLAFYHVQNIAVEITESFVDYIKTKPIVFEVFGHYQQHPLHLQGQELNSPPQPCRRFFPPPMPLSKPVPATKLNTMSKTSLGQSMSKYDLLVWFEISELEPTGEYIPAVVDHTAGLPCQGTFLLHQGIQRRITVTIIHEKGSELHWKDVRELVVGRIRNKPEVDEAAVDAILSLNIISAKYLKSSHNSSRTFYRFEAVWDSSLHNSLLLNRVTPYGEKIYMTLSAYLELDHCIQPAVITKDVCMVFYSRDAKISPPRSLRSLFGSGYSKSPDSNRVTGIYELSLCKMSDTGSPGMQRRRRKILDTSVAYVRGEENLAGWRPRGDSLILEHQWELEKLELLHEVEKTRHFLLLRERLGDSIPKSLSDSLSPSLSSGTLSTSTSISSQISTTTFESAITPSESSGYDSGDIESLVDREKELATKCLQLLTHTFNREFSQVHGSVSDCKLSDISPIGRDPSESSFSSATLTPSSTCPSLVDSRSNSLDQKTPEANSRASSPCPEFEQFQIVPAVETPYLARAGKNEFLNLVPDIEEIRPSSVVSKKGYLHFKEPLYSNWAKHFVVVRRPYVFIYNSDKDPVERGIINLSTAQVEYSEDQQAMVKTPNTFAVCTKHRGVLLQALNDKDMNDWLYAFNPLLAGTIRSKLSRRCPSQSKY
inactive: erlotinib 0.031 | [1] 0.095 | [2] 0.042 | [3] -0.059 | [4] 0.002 | [5] 0.018 | [6] -0.092 | [7] 0.078 | [8] -0.02 | [9] -0.091 | IRAK-1-4 Inhibitor I -0.004 | ibrutinib -0.017 | [10] 0 | ralimetinib -0.029 | [11] -0.063 | [12] 0.002 | [13] 0.002 | pinometostat 0.061 | [14] -0.057 | [15] -0.024

MAPKAPK2 (UniProt P49137)
active: [10] 0.267
inactive: erlotinib 0.033 | [1] 0.059 | [2] 0.186 | [3] -0.011 | [4] 0.064 | [5] 0.008 | [6] 0.207 | [7] -0.069 | [8] 0.047 | [9] 0.002 | IRAK-1-4 Inhibitor I 0.039 | ibrutinib -0.009 | ralimetinib 0.213 | [11] -0.03 | [12] -0.048 | [13] -0.022 | pinometostat -0.028 | [14] -0.03 | [15] -0.009

MAGOHB (UniProt Q96A72)
inactive: erlotinib 0.011 | [1] 0.124 | [2] 0.025 | [3] -0.002 | [4] -0.16 | [5] -0.013 | [6] -0.032 | [7] 0.071 | [8] -0.157 | [9] -0.061 | IRAK-1-4 Inhibitor I -0.031 | ibrutinib 0.004 | [10] 0.25 | ralimetinib -0.094 | [11] 0.015 | [12] 0.061 | [13] 0 | pinometostat -0.022 | [14] -0.034 | [15] 0.028

JMJD6 isoform 3 (UniProt Q6NYC1)
inactive: erlotinib -0.009 | [1] 0.011 | [2] 0.039 | [3] 0.044 | [4] 0.051 | [5] 0.03 | [6] 0.107 | [7] -0.037 | [8] -0.007 | [9] 0.181 | IRAK-1-4 Inhibitor I -0.02 | ibrutinib -0.011 | [10] -0.049 | ralimetinib -0.065 | [11] 0.019 | [12] -0.041 | [13] 0.004 | pinometostat -0.016 | [14] 0.013 | [15] 0.102

IL27RA (UniProt Q6UWB1)
inactive: erlotinib -0.082 | [1] 0.04 | [2] -0.147 | [3] 0.007 | [4] 0.021 | [5] 0.048 | [6] 0.064 | [7] 0.068 | [8] -0.011 | [9] 0.075 | IRAK-1-4 Inhibitor I -0.189 | ibrutinib 0.077 | [10] 0.011 | ralimetinib 0.058 | [11] 0.005 | [12] 0.139 | [13] -0.167 | pinometostat 0.043 | [14] 0.1 | [15] 0.012

LPCAT3 (UniProt Q6P1A2)
Chain of UniProt Q6P1A2 (Q6P1A2 whole entry, looked up): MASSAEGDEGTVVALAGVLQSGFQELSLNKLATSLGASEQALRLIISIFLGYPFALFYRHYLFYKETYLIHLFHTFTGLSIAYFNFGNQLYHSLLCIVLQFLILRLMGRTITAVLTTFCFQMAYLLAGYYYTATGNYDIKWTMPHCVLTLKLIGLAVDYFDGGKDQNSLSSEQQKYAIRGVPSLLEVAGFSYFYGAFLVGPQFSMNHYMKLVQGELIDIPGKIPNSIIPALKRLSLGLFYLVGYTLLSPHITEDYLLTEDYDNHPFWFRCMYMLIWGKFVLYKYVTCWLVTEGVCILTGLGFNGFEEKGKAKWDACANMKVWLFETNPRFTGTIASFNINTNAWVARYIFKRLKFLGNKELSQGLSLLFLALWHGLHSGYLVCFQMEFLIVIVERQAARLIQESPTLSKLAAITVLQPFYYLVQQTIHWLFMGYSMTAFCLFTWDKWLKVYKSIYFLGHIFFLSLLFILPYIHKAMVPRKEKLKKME
active: [12] -0.65
inactive: erlotinib -0.062 | [1] 0.028 | [2] 0.032 | [3] 0.07 | [4] 0.152 | [5] 0.071 | [6] 0.211 | [7] 0.014 | [8] 0.059 | [9] 0.002 | IRAK-1-4 Inhibitor I 0.014 | ibrutinib -0.034 | [10] 0.099 | ralimetinib 0.009 | [11] 0.148 | [13] -0.004 | pinometostat 0.083 | [14] -0.004 | [15] 0.03

LARP7 isoform 3 (UniProt Q4G0J3)
Chain of UniProt Q4G0J3 (Q4G0J3 whole entry, looked up): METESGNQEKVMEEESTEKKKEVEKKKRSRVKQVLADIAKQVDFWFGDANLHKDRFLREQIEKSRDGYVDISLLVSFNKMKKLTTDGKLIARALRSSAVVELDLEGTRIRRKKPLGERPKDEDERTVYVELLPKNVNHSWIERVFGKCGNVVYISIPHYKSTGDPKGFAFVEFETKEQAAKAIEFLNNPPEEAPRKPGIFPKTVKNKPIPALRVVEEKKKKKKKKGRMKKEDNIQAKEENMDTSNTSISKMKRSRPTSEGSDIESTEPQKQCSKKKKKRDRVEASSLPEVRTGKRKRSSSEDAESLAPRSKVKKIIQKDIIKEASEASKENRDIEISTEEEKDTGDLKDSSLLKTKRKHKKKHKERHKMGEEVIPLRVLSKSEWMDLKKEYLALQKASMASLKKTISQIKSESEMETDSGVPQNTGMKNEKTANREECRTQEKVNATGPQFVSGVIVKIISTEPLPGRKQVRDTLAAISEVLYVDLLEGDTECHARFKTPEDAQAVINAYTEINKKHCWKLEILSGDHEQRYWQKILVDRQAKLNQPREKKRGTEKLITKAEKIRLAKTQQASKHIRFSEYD
active: [15] -0.383
inactive: erlotinib 0.01 | [1] 0.119 | [2] 0.022 | [3] 0.034 | [4] 0.06 | [5] 0.023 | [6] 0.025 | [7] -0.055 | [8] -0.052 | [9] 0.045 | IRAK-1-4 Inhibitor I -0.061 | ibrutinib 0.031 | [10] 0.063 | ralimetinib 0.111 | [11] 0.021 | [12] -0.246 | [13] -0.057 | pinometostat 0.05 | [14] -0.063

IKZF1 (UniProt Q13422)
Chain of UniProt Q13422 (Q13422 whole entry, looked up): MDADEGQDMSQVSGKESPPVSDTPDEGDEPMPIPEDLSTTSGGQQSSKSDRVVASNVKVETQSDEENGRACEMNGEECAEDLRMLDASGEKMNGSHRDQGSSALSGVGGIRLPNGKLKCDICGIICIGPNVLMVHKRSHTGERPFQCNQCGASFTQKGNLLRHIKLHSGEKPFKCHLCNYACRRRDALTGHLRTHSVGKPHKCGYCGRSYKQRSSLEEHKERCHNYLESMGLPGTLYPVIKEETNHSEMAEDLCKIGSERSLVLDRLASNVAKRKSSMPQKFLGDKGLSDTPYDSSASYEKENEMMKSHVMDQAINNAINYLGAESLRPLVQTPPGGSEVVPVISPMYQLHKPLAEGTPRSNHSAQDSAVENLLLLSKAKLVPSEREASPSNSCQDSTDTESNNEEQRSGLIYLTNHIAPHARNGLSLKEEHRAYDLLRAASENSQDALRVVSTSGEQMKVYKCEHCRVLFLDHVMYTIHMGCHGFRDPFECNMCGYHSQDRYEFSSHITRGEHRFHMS
inactive: erlotinib -0.005 | [1] -0.018 | [2] -0.008 | [3] 0.002 | [4] -0.015 | [5] 0.019 | [6] -0.069 | [7] 0.144 | [8] 0.051 | [9] 0 | IRAK-1-4 Inhibitor I -0.017 | ibrutinib 0.041 | [10] -0.069 | ralimetinib -0.036 | [11] -0.015 | [12] -0.016 | [13] 0.011 | pinometostat 0.01 | [14] 0.02 | [15] 0.275

MAP3K7 (UniProt O43318)
Chain of UniProt O43318 (O43318 whole entry, looked up): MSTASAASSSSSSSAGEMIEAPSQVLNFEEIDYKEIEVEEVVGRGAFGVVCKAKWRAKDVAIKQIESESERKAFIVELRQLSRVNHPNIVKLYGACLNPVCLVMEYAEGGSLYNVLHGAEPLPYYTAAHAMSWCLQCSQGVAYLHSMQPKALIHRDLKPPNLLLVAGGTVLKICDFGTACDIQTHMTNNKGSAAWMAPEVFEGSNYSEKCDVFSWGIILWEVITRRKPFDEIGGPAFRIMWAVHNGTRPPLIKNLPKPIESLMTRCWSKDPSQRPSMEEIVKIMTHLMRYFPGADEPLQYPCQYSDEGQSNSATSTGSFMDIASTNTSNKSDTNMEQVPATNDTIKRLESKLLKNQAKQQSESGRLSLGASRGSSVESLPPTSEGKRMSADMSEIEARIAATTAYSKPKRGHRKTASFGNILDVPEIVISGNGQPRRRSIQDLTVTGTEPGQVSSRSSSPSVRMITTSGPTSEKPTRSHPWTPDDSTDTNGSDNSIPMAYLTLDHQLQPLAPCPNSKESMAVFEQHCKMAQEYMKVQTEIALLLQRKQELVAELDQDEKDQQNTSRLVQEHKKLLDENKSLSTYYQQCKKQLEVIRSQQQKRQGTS
inactive: erlotinib 0.078 | [1] 0.009 | [2] -0.067 | [3] -0.091 | [4] 0.034 | [5] -0.031 | [6] -0.016 | [7] 0.113 | [8] -0.005 | [9] -0.168 | IRAK-1-4 Inhibitor I -0.123 | ibrutinib -0.061 | [10] -0.075 | ralimetinib 0.035 | [11] -0.207 | [12] -0.159 | [13] 0.05 | pinometostat 0.102 | [14] 0.024 | [15] 0.006

MCCC2 (UniProt Q9HCC0)
Chain of UniProt Q9HCC0 (Q9HCC0 whole entry, looked up): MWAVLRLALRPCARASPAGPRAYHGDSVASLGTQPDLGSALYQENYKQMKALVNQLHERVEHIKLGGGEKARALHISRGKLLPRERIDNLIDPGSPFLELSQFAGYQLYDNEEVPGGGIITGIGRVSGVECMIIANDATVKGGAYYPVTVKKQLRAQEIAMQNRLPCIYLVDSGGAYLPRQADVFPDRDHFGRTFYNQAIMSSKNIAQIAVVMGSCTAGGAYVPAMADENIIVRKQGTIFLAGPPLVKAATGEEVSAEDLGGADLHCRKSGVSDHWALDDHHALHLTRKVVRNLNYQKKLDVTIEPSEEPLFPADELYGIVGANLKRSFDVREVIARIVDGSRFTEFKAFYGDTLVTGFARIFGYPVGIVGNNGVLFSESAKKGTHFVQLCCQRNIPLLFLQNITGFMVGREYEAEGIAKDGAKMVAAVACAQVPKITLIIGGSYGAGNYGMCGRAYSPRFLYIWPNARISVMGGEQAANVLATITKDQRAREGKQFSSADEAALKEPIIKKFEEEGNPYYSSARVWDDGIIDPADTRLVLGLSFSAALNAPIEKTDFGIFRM
inactive: erlotinib 0.019 | [1] 0.123 | [2] 0.03 | [3] 0.004 | [4] -0.04 | [5] 0.011 | [6] 0.047 | [7] 0.004 | [8] 0.004 | [9] 0.035 | IRAK-1-4 Inhibitor I 0.046 | ibrutinib 0.019 | [10] 0.047 | ralimetinib -0.015 | [11] 0.027 | [12] 0.024 | [13] -0.04 | pinometostat -0.05 | [14] 0 | [15] 0.003

KRAS isoform 2 (UniProt P01116)
inactive: erlotinib -0.035 | [1] -0.011 | [2] 0.006 | [3] 0.029 | [4] 0.005 | [5] 0.019 | [6] 0.002 | [7] -0.03 | [8] 0.045 | [9] -0.084 | IRAK-1-4 Inhibitor I 0.045 | ibrutinib -0.035 | [10] -0.07 | ralimetinib 0.02 | [11] 0.101 | [12] 0.099 | pinometostat 0.014 | [14] 0.001 | [15] 0.072
active: [13] 0.241

MAIP1 (UniProt Q8WWC4)
inactive: erlotinib -0.02 | [1] 0.006 | [2] -0.012 | [3] 0.002 | [4] 0.02 | [5] 0.042 | [6] 0.066 | [7] 0.037 | [8] -0.024 | [9] 0.012 | IRAK-1-4 Inhibitor I 0 | ibrutinib -0.014 | [10] -0.004 | ralimetinib -0.028 | [11] 0.09 | [12] -0.201 | [13] -0.026 | pinometostat -0.042 | [14] -0.011 | [15] 0.052

KDELR2 (UniProt P33947)
inactive: erlotinib -0.06 | [1] -0.052 | [2] 0.048 | [3] -0.02 | [4] 0.042 | [5] 0.024 | [6] 0.201 | [7] 0.048 | [8] -0.102 | [9] 0.019 | IRAK-1-4 Inhibitor I -0.007 | ibrutinib 0.03 | [10] -0.14 | ralimetinib 0.127 | [11] -0.035 | [12] -0.047 | pinometostat -0.008 | [14] 0.024 | [15] 0.103
active: [13] -0.568

IPO9 (UniProt Q96P70)
active: [15] 0.447
inactive: erlotinib -0.021 | [1] 0.073 | [2] 0.01 | [3] -0.061 | [4] 0.023 | [5] 0.096 | [6] -0.035 | [7] -0.024 | [8] -0.02 | [9] 0.052 | IRAK-1-4 Inhibitor I 0.024 | ibrutinib -0.082 | [10] 0.113 | ralimetinib 0.01 | [11] -0.079 | [12] -0.039 | [13] -0.068 | pinometostat 0.012 | [14] -0.025
